# Assay results as given in PubChem BioAssay.
# Where “and” joins values, the source holds several entries; their conditions need not be identical. Equal entries are not always repeated. Where a structure was tested more than once in an assay, its records may differ in their call. Calls of active or inactive are those of the source.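 Rule for the calls, unless noted: active = compounds whose cell count with miR-34 switched on is under 0.7 times the count with it off; inactive = the rest.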
# Legend:
# [1] = yeast 75Q aggregation reduction – 75Q-TubU reporter (AID 1593); conditions: Yeast 75Q polyglutamine aggregation reporter
# [2] = blockers of cytochrome c efflux from mitochondria – biochemical, purified mitochondria (AID 1603); conditions: stronger effect = lower value;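 note: mouse liver mitochondria challenged with calcium chloride; signal normalized to the plate average as 100%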
# [3] = polyglutamine aggregate formation blockers (AID 1604); conditions: polyglutamine-induced protein aggregation inhibition assay; stronger effect = higher value; tested at 2.5 µM
# [4] = Wnt pathway potentiators raising nuclear beta-catenin – imaging, WNT3A-conditioned medium, mouse C2C12, NPC library, primary screen (AID 1117326; in the data active = nuclear beta-catenin stimulation mostly above about 4.2%, no sharp cut-off; inactive = mostly below about 10%); conditions: stronger effect = higher value
# [5] = stimulators of insulin release from INS-1E, primary screen, cell-based, 5 mM glucose, NPC library (AID 1117329;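 active = compound raises insulin release from rat beta cells at 5 mM glucose, no numeric limit stated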); conditions: rat INS-1E insulin secretion, at 10 µM, stronger effect = higher value
# [6] = growth inhibition of GSK3B-pretreated HCT116 cells – cell-based, CellTiter-Glo, 0.2 to 20 µM (AID 1117336;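 active = compounds lowering colon cancer cell viability after pretreatment blocking the GSK3B kinase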); conditions: HCT116 viability after GSK3B inhibitor, at 20 µM, stronger effect = higher value
# [7] = inhibition of endothelial tube formation, primary screen, imaging, VEGF stimulated, CD31 staining, tube area, NPC library (AID 1117340;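 active = compound that reduces growth-factor-driven endothelial tube area in a mixed cell culture, no cutoff stated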); conditions: VEGF-stimulated ADSC/ECFC co-culture, at 10 µM, stronger effect = higher value
# [8] = GLP1 release stimulators, primary, NCI-H716, NPC library (AID 1117341;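 active = compound raises GLP1 secretion from the human gut endocrine cells, with no numeric limit stated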); conditions: NCI-H716 cells, at 10 µM, stronger effect = higher value
# [9] = HCT116 colon cancer cell growth inhibition, primary screen, CellTiter-Glo luminescence, NPC library (AID 1117342;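 active = compounds that lower survival of HCT116 colon cancer cells in the luminescence readout, no numeric limit stated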); conditions: at 20 µM (top of the series)
# [10] = reduced SW480 viability measured with CellTiter-Glo, NPC library, primary (AID 1117343;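 active = compounds that lower viability of the colon cancer cells in the luminescence readout, with no numeric limit stated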); conditions: CellTiter-Glo luminescence; at 20 µM (top of the series)
# [11] = NPC library primary testing for decreased DLD-1 cell viability via CellTiter-Glo (AID 1117346;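 active = compounds that lower survival of DLD-1 colon cancer cells in the luminescence readout, no cutoff given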); conditions: DLD-1 viability, CellTiter-Glo luminescence; at 20 µM (top of the series)
# [12] = biological target: 6-phosphogluconate dehydrogenase, decarboxylating (Homo sapiens) (UniProt P52209); test: inhibition of human phosphogluconate dehydrogenase – biochemical, recombinant enzyme, NADPH absorbance, primary screen (AID 1159550;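 active = at least 20% inhibition of 6-phosphogluconate dehydrogenase activity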); conditions: recombinant 6PGD, NADPH absorbance 341 nm; at 10 µM; stronger effect = higher value
# 6-phosphogluconate dehydrogenase, decarboxylating (Homo sapiens), sequence (P52209 whole entry, looked up): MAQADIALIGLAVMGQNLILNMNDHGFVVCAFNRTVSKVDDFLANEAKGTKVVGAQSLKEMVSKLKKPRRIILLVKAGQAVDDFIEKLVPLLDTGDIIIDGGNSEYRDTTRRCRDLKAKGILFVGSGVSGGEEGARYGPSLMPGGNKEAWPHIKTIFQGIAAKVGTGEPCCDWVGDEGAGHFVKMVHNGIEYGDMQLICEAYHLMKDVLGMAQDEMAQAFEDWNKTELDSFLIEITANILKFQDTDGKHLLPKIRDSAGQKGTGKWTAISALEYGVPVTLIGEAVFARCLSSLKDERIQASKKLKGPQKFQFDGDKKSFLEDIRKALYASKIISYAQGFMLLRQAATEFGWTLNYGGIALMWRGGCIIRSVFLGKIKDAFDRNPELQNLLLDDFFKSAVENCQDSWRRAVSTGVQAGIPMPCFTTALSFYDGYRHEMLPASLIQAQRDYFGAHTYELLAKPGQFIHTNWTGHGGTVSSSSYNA
# [13] = EMT-state selective cytotoxicity in co-culture – imaging, PC-3E GFP, TEM4-18 mCherry, primary screen (AID 1345086;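 active = compounds killing one labelled cell type while sparing the other, by normalised counts and ratio limits, not self-fluorescent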;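 for all read-outs here: cells exposed to compound for 72 h before imaging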;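 for red/green cell ratio (normalised): normalised mesenchymal count divided by normalised epithelial count so high means epithelial killing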); conditions: PC-3E GFP / TEM4-18 mCherry co-culture, imaging cell counts, at 1 µM; for red/green cell ratio (normalised): actives lie on both sides
# [14] = test system: Aerobactin synthetase IucA (Klebsiella pneumoniae hvKP1); test: IucA enzyme inhibition, primary screen, biochemical, Spectrum library (AID 1346200; call rule not given here;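 note: 100% = wells without compound and 0% = wells lacking enzyme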); conditions: malachite green pyrophosphate, A620, at 8 µM, stronger effect = lower value
# [15] = viability loss with induced miR-34 in A549 – imaging, A549 dox-inducible miR-34, nuclei and caspase counts, primary screen (AID 1347080); conditions: A549 miR-34 inducible, Hoechst nuclei count, 48 h
# [16] = MELAS cybrid and Rieske KO viability enhancers – cell-based, MELAS cybrids, Rieske KO mouse fibroblasts, CellTiter-Glo, primary screen (AID 1508586;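 active = mean z-score across replicates of 1.96 or higher in either the MELAS or the Rieske mutant cell line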;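 note: z relative to plate mean and SD of compound and empty wells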); conditions: low glucose
# [17] = biological target: NAD(+) hydrolase SARM1 (Homo sapiens) (UniProt Q6SZW1); test: blocking NAD cleavage by SARM1 SAM-TIR – cell lysate, NAD-Glo luminescence (AID 1508614;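 active = compound whose remaining NAD level is above about 45 nM, limit read from the data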;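 note: higher remaining NAD means stronger inhibition of SARM1 NADase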); conditions: SAM-TIR HEK293T lysate NADase, at 1 µM, stronger effect = higher value
# NAD(+) hydrolase SARM1 (Homo sapiens), sequence (Q6SZW1 whole entry, looked up, the tested form may be a part): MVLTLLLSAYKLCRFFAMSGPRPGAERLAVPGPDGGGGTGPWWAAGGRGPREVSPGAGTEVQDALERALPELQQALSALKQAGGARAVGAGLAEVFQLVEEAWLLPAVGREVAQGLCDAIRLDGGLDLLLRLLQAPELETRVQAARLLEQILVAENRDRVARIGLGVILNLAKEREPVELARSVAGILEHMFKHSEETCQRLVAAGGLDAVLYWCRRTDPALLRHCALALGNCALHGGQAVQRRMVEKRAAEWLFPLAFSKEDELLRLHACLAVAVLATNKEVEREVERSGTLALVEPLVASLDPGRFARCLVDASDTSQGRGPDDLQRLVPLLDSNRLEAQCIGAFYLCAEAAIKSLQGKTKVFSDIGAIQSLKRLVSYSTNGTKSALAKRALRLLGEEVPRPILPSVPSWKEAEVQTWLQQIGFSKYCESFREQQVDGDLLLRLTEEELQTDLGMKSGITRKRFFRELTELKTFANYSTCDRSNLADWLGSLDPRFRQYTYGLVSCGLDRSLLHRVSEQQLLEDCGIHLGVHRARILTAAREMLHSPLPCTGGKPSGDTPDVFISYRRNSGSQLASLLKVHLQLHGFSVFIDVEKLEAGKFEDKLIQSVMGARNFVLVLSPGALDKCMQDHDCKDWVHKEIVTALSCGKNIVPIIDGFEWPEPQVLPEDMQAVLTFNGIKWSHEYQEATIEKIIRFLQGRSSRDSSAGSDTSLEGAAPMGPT
# [18] = biological target: Mitogen-activated protein kinase 7 (Homo sapiens) (UniProt Q13164); test: Gal4-ERK5 driven luciferase induction – cell-based, HTS, primary screen (AID 1508626;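 active = luciferase signal above three times the same-plate solvent-only control wells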;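 note: luciferase driven by Gal4-ERK5 fusion binding five Gal4 sites before minimal TATA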); conditions: HeLa Gal4-ERK5 transactivation, 18 h, at 5 µM, stronger effect = higher value
# Mitogen-activated protein kinase 7 (Homo sapiens), sequence (Q13164 whole entry, looked up, the tested form may be a part): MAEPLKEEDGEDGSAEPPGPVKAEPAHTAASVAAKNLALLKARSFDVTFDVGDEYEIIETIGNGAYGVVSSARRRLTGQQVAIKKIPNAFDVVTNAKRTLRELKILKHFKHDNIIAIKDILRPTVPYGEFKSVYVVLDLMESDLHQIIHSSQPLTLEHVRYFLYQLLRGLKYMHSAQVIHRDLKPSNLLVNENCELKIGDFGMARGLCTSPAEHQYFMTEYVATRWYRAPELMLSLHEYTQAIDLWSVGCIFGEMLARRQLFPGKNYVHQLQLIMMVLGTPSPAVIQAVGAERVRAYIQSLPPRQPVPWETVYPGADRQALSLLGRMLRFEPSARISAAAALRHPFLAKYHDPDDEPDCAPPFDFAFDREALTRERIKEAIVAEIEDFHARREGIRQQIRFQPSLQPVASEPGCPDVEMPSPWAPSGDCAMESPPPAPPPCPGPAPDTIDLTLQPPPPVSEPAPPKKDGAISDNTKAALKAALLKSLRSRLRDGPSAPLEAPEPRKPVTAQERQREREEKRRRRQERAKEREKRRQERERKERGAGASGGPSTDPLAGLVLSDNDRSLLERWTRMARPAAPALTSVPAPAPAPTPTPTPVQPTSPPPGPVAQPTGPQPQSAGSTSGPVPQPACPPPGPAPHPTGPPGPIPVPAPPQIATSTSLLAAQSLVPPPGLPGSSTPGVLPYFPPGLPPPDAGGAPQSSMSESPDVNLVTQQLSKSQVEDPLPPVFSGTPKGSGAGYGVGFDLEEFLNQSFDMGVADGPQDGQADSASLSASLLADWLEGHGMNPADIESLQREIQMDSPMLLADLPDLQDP
# [19] = galactose survival enhancers in mitochondrial complex I cybrids – cell-based, galactose medium, ATP luminescence, primary screen (AID 1645843;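 active = z-score of at least 1.8 in each of two replicates, scored against plate mean and spread of sample wells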;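 note: positive z means more ATP and so rescue of galactose-driven cybrid death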); conditions: complex I mutant cybrid cells, 72 h, stronger effect = higher value
# [20] = measured here: epithelial PC-3E GFP cell survival
# [21] = measured here: mesenchymal TEM4-18 mCherry cell survival
# [22] = measured here: relative caspase fold change +Dox/-Dox
# [23] = measured here: total cells with miR-34 induction, stronger effect = lower value
# [24] = measured here: total cells without miR-34 induction
# [25] = MELAS cybrid survival, CellTiter-Glo 48 h, stronger effect = higher value
# [26] = Rieske KO mouse fibroblast survival, CellTiter-Glo 72 h
smiles,measurement,setting,value
CN(C)[C@@H]1C(=O)C(C(N)=O)=C(O)[C@@]2(O)C(=O)C3=C(O)c4c(O)cccc4[C@@](C)(O)[C@H]3[C@H](O)[C@@H]12,score,[1],0.9
same,cytochrome c release ratio,[2],0.99
same,inhibition of aggregation,[3],39.4%
same,nuclear beta-catenin stimulation,[4]; at 10 µM,-2.3% (inactive)
same,nuclear beta-catenin stimulation,"[4]; stimulation, at 2 µM",0.1%
same,insulin secretion stimulation,[5],1.4% (inactive)
same,viability decrease,[6],38.4% (inactive)
same,tube area decrease,[7],11.7% (inactive)
same,GLP1 secretion stimulation,[8],-2.9% (inactive)
same,inhibition of viability,[9],31.6% (inactive)
same,viability decrease (inhibition),[10],62.8% (active)
same,viability decrease (inhibition),[11],14.3% (inactive)
same,inhibition,[12],-7.39% (inactive)
same,red/green cell ratio (normalised),[13],0.97 (inactive)
same,normalised cell number,[13]; [20],1.02
same,normalised cell number,[13]; [21],0.99
same,activity remaining,[14],109% (inactive)
same,fold change,[15]; stronger effect = lower value,0.977 (inactive) and 0.919 (inactive) and 0.901 (inactive)
same,fold change,[15]; [22],0.839 and 0.936 and 1.89
same,cell count,[15]; [23],8720 and 8430 and 10800
same,cell count,[15]; [24],8930 and 9170 and 12000
same,z-score,[16]; [25],-3.76 (inactive)
same,z-score,[16]; [26],-2.32
same,remaining NAD,[17],10 nM (inactive)
same,luciferase signal,[18],92 AU (inactive)
same,z-score,[19],-1.4 (inactive)
O=[N+]([O-])/N=C1\NCCN1Cc1ccc(Cl)nc1,nuclear beta-catenin stimulation,[4]; at 10 µM,0.9% (inactive)
same,nuclear beta-catenin stimulation,"[4]; stimulation, at 2 µM",1.2%
same,insulin secretion stimulation,[5],-1.2% (inactive)
same,viability decrease,[6],-10.2% (inactive)
same,tube area decrease,[7],-4.1% (inactive)
same,GLP1 secretion stimulation,[8],-2% (inactive)
same,inhibition of viability,[9],9.4% (inactive)
same,viability decrease (inhibition),[10],27.9% (inactive)
same,viability decrease (inhibition),[11],-0.3% (inactive)
same,inhibition,[12],-7.9% (inactive)
CC(Cc1ccc(O)cc1)NCC(O)c1cc(O)cc(O)c1 (stereo not drawn),score,[1],1.05
same,cytochrome c release ratio,[2],1.18
same,inhibition of aggregation,[3],70.4%
same,nuclear beta-catenin stimulation,[4]; at 10 µM,-1.3% (inactive)
same,nuclear beta-catenin stimulation,"[4]; stimulation, at 2 µM",-0.9%
same,insulin secretion stimulation,[5],0.5% (inactive)
same,viability decrease,[6],-4.2% (inactive)
same,tube area decrease,[7],18.4% (inactive)
same,GLP1 secretion stimulation,[8],1.7% (inactive)
same,inhibition of viability,[9],-2.93% (inactive)
same,viability decrease (inhibition),[10],-0.4% (inactive)
same,viability decrease (inhibition),[11],-21.3% (inactive)
same,inhibition,[12],-6.23% (inactive)
same,red/green cell ratio (normalised),[13],1.06 (inactive)
same,normalised cell number,[13]; [20],0.97
same,normalised cell number,[13]; [21],1.03
same,activity remaining,[14],110% (inactive)
same,fold change,[15]; stronger effect = lower value,1 (inactive) and 0.892 (inactive) and 0.893 (inactive)
same,fold change,[15]; [22],0.955 and 0.849 and 2.71
same,cell count,[15]; [23],10100 and 8600 and 10800
same,cell count,[15]; [24],10100 and 9640 and 12100
same,z-score,[16]; [25],0.566 (inactive)
same,z-score,[16]; [26],0.235
same,remaining NAD,[17],10 nM (inactive)
same,luciferase signal,[18],48 AU (inactive)
same,z-score,[19],-0.085 (inactive)
O=C(O)c1nn(Cc2ccc(Cl)cc2Cl)c2ccccc12,nuclear beta-catenin stimulation,[4]; at 10 µM,1.4% (inactive)
same,nuclear beta-catenin stimulation,"[4]; stimulation, at 2 µM",4.8%
same,insulin secretion stimulation,[5],4.2% (inactive)
same,viability decrease,[6],31.1% (inactive)
same,tube area decrease,[7],-29.5% (inactive)
same,GLP1 secretion stimulation,[8],4.9% (inactive)
same,inhibition of viability,[9],19.6% (inactive)
same,viability decrease (inhibition),[10],24.5% (inactive)
same,viability decrease (inhibition),[11],3.6% (inactive)
same,inhibition,[12],4.63% (inactive)
same,red/green cell ratio (normalised),[13],0.98 (inactive)
same,normalised cell number,[13]; [20],0.85
same,normalised cell number,[13]; [21],0.83
same,fold change,[15]; stronger effect = lower value,1.1 (inactive) and 0.951 (inactive) and 0.966 (inactive)
same,fold change,[15]; [22],0.953 and 0.659 and 0.627
same,cell count,[15]; [23],10200 and 7460 and 7860
same,cell count,[15]; [24],9270 and 7840 and 8130
same,z-score,[16]; [25],-0.0995 (inactive)
same,z-score,[16]; [26],-0.0829
same,remaining NAD,[17],10 nM (inactive)
same,z-score,[19],2.35 (active) and 0.985 (inactive)
